# This is a sample that favours compounds with a hit; in the whole collection about 3.6% have one here.
# HepG2 tox-1: counter-screen for TGF-b inhibitors: cytotoxicity in HepG2 cells; 410,000 compounds, 0.76% hits; HepG2 CAGA-GFP viability, ATP luminescence, 18 h; Potency, µM (doses to about 46.1 µM), without a hit: at the highest dose activity change, negative = cytotoxicity, usual class: cytotoxic
#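 HepG2 CAGA-GFP cells (1000/well, DMEM with 1% FBS) received compound, then TGF-beta at 500 pg/mL final, and were incubated 18 hours at 37 degrees C. Viability was read by CellTiter-Glo luminescence. Media-only wells were set as complete cell-killing and DMSO as no toxicity.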
# A549 viability: counter-screen for Nrf2 inhibitors: cytotoxicity in A549 cells; A549 ARE-Fluc cells, CellTiter-Fluor viability, 18-24 h; Potency, µM (top dose mostly 46 µM), inactives show top-dose activity change, negative = cytotoxicity, actives largely listed as inhibitors; 390,000 compounds, 0.16% hits; also: % is scaled to controls: 0 for no effect and ±100 for the full control effect
#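 Cytotoxicity counterscreen: CellTiter-Fluor fluorescence was measured in A549 ARE_Fluc cells after 18-24 h of compound exposure in a concentration series. The subsequent BugLite luminescent read reports ARE-luciferase activity.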
# Nrf2 ARE act: Nrf2 pathway activation; AREc32 ARE-luciferase reporter (MCF7-derived line), luminescence, 24 h; Potency, µM (doses to about 46.1 µM), without a hit: top-dose activation, usual class: activators; 410,000 compounds, 0.31% hits; AID 624171; also: % of control where 0% means no effect; nearly all actives have a fitted effect of over 65% in size
#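 AREc32_Fluc, 1000 cells/well, OPTI-MEM + 5% FBS, o/n 37 deg C 5% CO2; 23 nL cpd by pin tool, 24 hr; Steady-Glo 30 min RT, luminescence.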
# Nrf2 inh: blocks Nrf2 signaling; A549 ARE-Fluc reporter, luciferase luminescence, 18-24 h; Potency, µM (doses to about 46 µM), without a hit: top-dose activity change, negative = inhibition, usual class: inhibitors; 360,000 compounds, 2.1% hits; AID 504444; also: % is scaled to controls: 0 for no effect and ±100 for the full control effect; nearly all actives have a fitted effect of over 60% in size
#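 Concentration-response testing used A549 ARE_Fluc cells at 5000 cells/well. Following an 18-24 h compound incubation, viability was read by fluorescence (Ex 405/Em 525) and luciferase output by luminescence.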
# TGFb inhibitor: TGF-b pathway inhibition | HepG2 CAGA-GFP TGF-b/SMAD3 reporter, GFP fluorescence, 18 h; TGF-beta stimulated, 500 pg/mL final | Potency, µM (titrated, usually from 46.1 µM), inactives show top-dose activity, negative = inhibition, hits mostly inhibitors | 410,000 compounds, 1.2% hits | AID 588855; also: % is scaled to controls: 0 for no effect and ±100 for the full control effect; nearly all actives have a fitted effect of over 65% in size
#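 Inhibition of TGF-beta-driven CAGA-GFP reporter expression in HEPG2 cells is measured by cellular GFP fluorescence after 18 h stimulation with 500 pg/mL recombinant TGF-beta in 1% FBS medium at 37 degrees C.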
# TGFb confirm: confirmation of TGF-b signaling inhibitors in HepG2 reporter cells; shares compounds with TGFb inhibitor; HepG2 CAGA-GFP TGF-b reporter, GFP fluorescence, 18 h; cells stimulated with TGF-beta, 500 pg/mL; Potency, µM (series often up to 46.1 µM), inactives show at the top dose activity, negative = inhibition, usual class: inhibitors; 1,600 compounds, 63% hits; AID 720534; also: % is scaled to controls: 0 for no effect and ±100 for the full control effect; nearly all actives have a fitted effect of over 65% in size
# HepG2 tox-2: HepG2 cytotoxicity, TGF-b inhibitor counterscreen. shares compounds with TGFb inhibitor. Potency, µM (titrated, usually from 46.1 µM), for the others: top-dose activity, negative = cytotoxicity, usual class: inhibitors. 1,600 compounds, 27% hits. HepG2 CAGA-GFP viability, ATP luminescence, 18 h; cells stimulated with TGF-beta, 500 pg/mL; also: % is scaled to controls: 0 for no effect and ±100 for the full control effect; nearly all actives have a fitted effect of over 70% in size
# TGFb CCL64 inh: blocks TGF-b signaling in CCL64 reporter cells | 1,600 compounds, 41% hits | Potency, µM (series often up to 46.1 µM), for inactives: at the highest dose activity, negative = inhibition, actives largely listed as inhibitors | shares compounds with TGFb inhibitor | CCL64 CAGA-GFP reporter, TGF-b stimulated, GFP fluorescence, 18 h; also: nearly all actives have a fitted effect of over 65% in size
# COP TGFb inh: blocks TGF-b signaling in HepG2 COP reporter. 1,600 compounds, 3% hits. shares compounds with TGFb inhibitor. HepG2 COP-GFP TGF-b reporter, GFP fluorescence, 18 h; cells stimulated by added recombinant TGF-beta. Potency, µM (doses to about 46.1 µM), inactives show at the highest dose activity, negative = inhibition, actives largely listed as inhibitors; also: nearly all actives have a fitted effect of over 70% in size
# Numbers without * were called inactive; u = inconclusive; x = no result given. Calls follow the shape of the dose curve; as a rule, active = well fitted curve in the direction sought with a large enough effect; inconclusive = small, poorly fitted or top-dose-only effect, or another doubt; inactive = no such curve, though single readings can be large; an effect the other way counts as inactive or inconclusive. Potency is read from the fitted curve at half-maximal effect.
SMILES,HepG2 tox-1,A549 viability,Nrf2 ARE act,Nrf2 inh,TGFb inhibitor,TGFb confirm,HepG2 tox-2,TGFb CCL64 inh,COP TGFb inh
CC(C)OC(=O)c1ccc(N2CCN(c3ccccc3F)CC2)nc1,-21.0%,4.2%,4.7%,-5.5%,-18.4%,x,x,x,x
C#Cc1ccc([C@H]2C=C(C(=O)NCc3ccccc3)O[C@@H](OCC)[C@@H]2CCCO)cc1,1.7%,-12.2%,-0.9%,u,u,x,x,x,x
CCn1nc(C(=O)OC(C(=O)c2c[nH]c3ccccc23)c2ccccc2)c2ccccc2c1=O (centres undefined),-26.5%,u,2.8%,u,11.2µM*,20.6µM*,-17.6%,u,-17.3%
O=C(Nc1ccccc1)[C@@H]1CC=C[C@@H]2CCN(Cc3ccc(Cl)c(Cl)c3)C(=O)[C@@H]21,-17.5%,-17.6%,3.0%,u,12.6µM*,20.6µM*,u,u,47.5%
O=C(O)c1ccc(N=NNc2cccc([N+](=O)[O-])c2)cc1,-6.8%,1.0%,10.5%,u,1.4%,x,x,x,x
O=C(NCCc1cccs1)C1CC(c2ccccc2F)=NO1 (centres undefined),2.6%,5.7%,1.3%,9.0%,u,-2.5%,7.2%,0.7%,1.2%
CC(C)C(NS(=O)(=O)c1cccs1)C(=O)NCCN1CCN(c2ccccc2)CC1 (centres undefined),3.0%,9.9%,-0.1%,x,12.8%,x,x,x,x
CCOC(=O)C1CCN(c2ncnc3c(C)csc23)CC1,-27.8%,-4.4%,3.8%,u,17.8%,x,x,x,x
COc1ccccc1Cc1c(-c2ccco2)nc2ccc(C)cn12,-17.3%,x,3.9%,x,10µM*,16.4µM*,u,u,49.3%
Cc1ccc2nc(/C(C#N)=C\c3ccc([N+](=O)[O-])o3)[nH]c2c1,5.01µM*,u,u,12.4%,u,16.4µM*,6.51µM*,4.61µM*,4.6%
CN(c1ccccc1)S(=O)(=O)c1cccc(NC(=O)Cn2cnc3ccccc3c2=O)c1,0.8%,-1.1%,2.2%,x,-27.9%,x,x,x,x
Cc1ccc(C(=O)OCc2nnc(-c3ccccc3)o2)o1,-36.7%,2.0%,1.7%,-1.0%,20.9%,x,x,x,x
CN(C)c1ccc(NC2=C(Cl)C(=O)c3ccccc3C2=O)cc1,5.62µM*,u,u,u,5.62µM*,5.17µM*,11.6µM*,13µM*,u
CCOCCCn1c(=N)c(S(=O)(=O)c2ccc(C)cc2)cc2c(=O)n3cc(C)ccc3nc21,-5.0%,-2.3%,1.9%,-18.7%,0.0%,x,x,x,x
CC(C)C[C@H]1CNC(=S)N1CC1CCCN1C[C@H](CC(C)C)N1C[C@H](Cc2ccc(O)cc2)N(CC2CCCCC2)C1=S (some centres undefined),11.2µM*,u,-0.9%,u,10µM*,u,u,u,u
Cc1ccc(S(=O)(=O)N(C)CC(=O)Nc2ncccc2C)cc1,-81.9%,11.8%,-0.3%,10.8%,37.8%,x,x,x,x
O=C(Nc1ccc([N+](=O)[O-])cc1)Nc1ccc(OC(F)F)c(Cl)c1,12.6µM*,u,-0.8%,20.6µM*,4.47µM*,13µM*,5.8µM*,3.66µM*,u
CCOC(=O)c1c(C)n(-c2ccccc2)c2ccc(OC(=O)c3ccccc3NC(=O)C(C)C)cc12,-68.0%,6.1%,-5.3%,-4.0%,u,x,x,x,x
Cn1nnnc1Sc1ncnc2scc(-c3ccc4ccccc4c3)c12,x,u,x,5.3%,x,x,x,x,x
Cc1ccc(S(=O)(=O)Nc2cccc3cccnc23)cc1,-34.5%,-24.9%,u,6.51µM*,3.98µM*,16.4µM*,-20.9%,8.2µM*,24.2%
COc1ccccc1NS(=O)(=O)c1cc(NC(=O)Nc2ccccc2)ccc1N1CCCCC1,-4.7%,-7.7%,2.4%,-17.6%,11.2µM*,7.31µM*,-16.8%,u,-1.7%
CC(C)C[C@@H](CN1CCCC1CN1C(=S)NC[C@@H]1Cc1ccc(O)cc1)N1C[C@H](Cc2ccc(O)cc2)N(CC2CCCCC2)C1=S (some centres undefined),-99.5%,-15.6%,-2.5%,u,10µM*,8.2µM*,u,u,u
COc1ccc(C[C@@H]2CN3C(=NC[C@@H]3Cc3ccc(O)cc3)N2C[C@H](C)NC(=O)CCC2CCCCC2)cc1,-21.7%,u,-3.5%,4.5%,12.6µM*,-86.1%,u,u,106.2%
Cc1ccc(CNC(=O)c2cc(-c3ccccc3C)nn2CC2CC(c3cccnc3)=NO2)cc1 (centres undefined),-24.5%,-0.8%,-0.3%,-3.5%,u,x,x,x,x
O=C(Nc1ccccc1Cc1ccccc1)c1ccccc1NS(=O)(=O)c1ccc(Cl)s1,-25.3%,u,4.1%,18.4µM*,4.47µM*,5.8µM*,10.3µM*,9.2µM*,80.4%
SMILES,HepG2 tox-1,A549 viability,Nrf2 ARE act,Nrf2 inh,TGFb inhibitor,TGFb confirm,HepG2 tox-2,TGFb CCL64 inh,COP TGFb inh
Oc1ccccc1Oc1c(F)c(F)nc(N2CCCC2)c1F,-31.5%,1.1%,2.2%,13.4%,u,x,x,x,x
N#Cc1cccc2c1-c1ccccc1/C2=N/NC(N)=O,-5.1%,-16.7%,3.1%,u,-5.9%,x,x,x,x
COC(=O)c1c(NC(=O)c2ccc([N+](=O)[O-])o2)sc2c1CCN(C(C)C)C2,-8.1%,u,-1.9%,u,20µM*,2.59µM*,10.3µM*,25.9µM*,35.8%
COCCN(C(=O)COC(=O)c1ccccc1Nc1ccccc1)c1c(N)n(Cc2ccccc2)c(=O)[nH]c1=O,-2.6%,1.4%,0.5%,u,11.2µM*,14.6µM*,-28.0%,1.64µM*,20.4%
C=CC(=O)Nc1cccc(Oc2ccnc(Nc3ccc(N4CCN(C)CC4)cc3)n2)c1,-10.0%,1.64µM*,16.6%,u,12.6µM*,14.6µM*,23.1µM*,11.6µM*,21.7%
Cc1cc(C(=S)N2CCOCC2)c(C)n1-c1ccc(F)cc1,7.7%,-1.1%,-0.7%,10.3%,-13.6%,x,x,x,x
